Test results published in PubChem BioAssay (Tox21).
Inconclusive results are not listed. Where a call stands in place of a potency, no number is given. Values without a mark were called inactive. The source made the active and inactive calls. Calls come from the whole dose curve; as a rule, active = well fitted inhibition curve with a large enough effect in the repeat runs; inconclusive = weak or mixed curves; inactive = no such curve, though single readings can be large or run the other way.

molecular target: Cytochrome P450 2D6 (Homo sapiens) (UniProt P10635); test: Cytochrome P450 Family 2 Subfamily D Member 6 (CYP2D6) small molecule antagonists: luciferase reporter qHTS assay (AID 1671196); settings: P450-Glo CYP2D6 enzyme assay, luciferin luminescence, 1 h; series mostly up to 115 µM; note: nearly all actives have a fitted effect of over 50% in size
From the text: U.S. Tox21 Program National Center for Advancing Translational Sciences [NCATS] U.S. Environmental Protection Agency [EPA] National Institutes of Environmental Health Sciences [NIEHS] National Toxicology Program [NTP] U.S. Food and Drug Administration [FDA] Tox21 Assay Overview: Cytochrome P450 (CYP) enzymes are membrane-bound hemeproteins that play a key role in metabolism of drugs and xenobiotics. Evaluation of the effect of chemicals on CYP isozymes is useful to minimize the adverse drug reactions and toxicities in drug development process. Tox21 chemicals were tested for their effect on CYP enzyme activities by using P450-Glo (TM) screening systems (Promega Corporation, Madison, WI). These systems provide a luminescent method containing proluciferin substrates and are converted to luciferin products by CYP isozymes. The luciferin products formed are detected with a luciferin detection reagent, and the amount of light produced is proportional to CYP activity. P450-Glo (TM) CYP2D6 screening system (Catalog. No. V9890) was used to detect the compounds that interfere in CYP2D6 activity.
Tox21 Assay Protocol Summary: Two ul of enzyme-substrate mix was dispensed into medium binding white/solid 1536-well plates (Greiner Bio-One North America Inc., Monroe, NC) using a BioRaptr Flying Reagent Dispenser (FRD, Beckman Coulter, Brea, CA). […] The assay plates were incubated at room temperature for 10 min. Then 2 ul of NADPH regeneration solution was added to each well of the assay plates using an FRD and incubated at room temperature for 1 h. The reaction was stopped by adding 4 ul of detection reagent using an FRD and after 20 min incubation at room temperature the luminescence signal was measured using a ViewLux plate reader (Perkin Elmer, Shelton, CT). Data were expressed as relative luminescence units.
Potency is the fitted concentration of half-maximal effect.

Cytochrome P450 2D6 (Homo sapiens), sequence (P10635 whole entry, looked up): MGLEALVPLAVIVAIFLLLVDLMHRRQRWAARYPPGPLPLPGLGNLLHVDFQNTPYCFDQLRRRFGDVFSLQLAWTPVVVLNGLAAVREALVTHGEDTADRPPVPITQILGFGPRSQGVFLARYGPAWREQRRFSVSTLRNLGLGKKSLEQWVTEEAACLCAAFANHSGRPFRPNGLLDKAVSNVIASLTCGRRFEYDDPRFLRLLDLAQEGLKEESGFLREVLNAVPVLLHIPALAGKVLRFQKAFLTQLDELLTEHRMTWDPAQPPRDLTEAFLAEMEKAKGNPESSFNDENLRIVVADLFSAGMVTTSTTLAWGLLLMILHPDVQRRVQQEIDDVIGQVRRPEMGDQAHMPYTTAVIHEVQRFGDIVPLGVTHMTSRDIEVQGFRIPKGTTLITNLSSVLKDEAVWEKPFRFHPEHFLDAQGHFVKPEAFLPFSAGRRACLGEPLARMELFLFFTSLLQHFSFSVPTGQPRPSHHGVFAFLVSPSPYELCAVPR

SMILES	Potency	activity change, negative = inhibition
CC/C(=C(/c1ccc(O)cc1)c1ccc(OCCN(C)C)cc1)c1ccccc1	18.6 µM (active)	
Cc1ccc(N=Nc2c(O)ccc3ccccc23)c(C)c1	17.4 µM (active)	
CC(CC(C)(C)C)CC(C)(C)CC(C)(C)C (stereo not given)	inactive	
Cc1c[nH]c(=O)[nH]c1=O	inactive	
C=C1CC[C@H]2O[C@]2(C)CC[C@@H]2[C@@H]1CC2(C)C	inactive	
CCCC(=O)c1cc(O)c(O)cc1O	51.7 µM (active)	
C[C@H]1O[C@@H](O[C@H]2CC[C@@]3(C)[C@H](CC[C@@H]4[C@@H]3C[C@@H](O)[C@]3(C)[C@@H](C5=CC(=O)OC5)CC[C@]43O)C2)C[C@H](O)[C@@H]1O[C@H]1C[C@H](O)[C@H](O[C@H]2C[C@H](O)[C@H](O[C@@H]3O[C@H](CO)[C@@H](O)[C@H](O)[C@H]3O)[C@@H](C)O2)[C@@H](C)O1	inactive	
COC(=O)c1ccc([N+](=O)[O-])cc1	inactive	
c1ccc2cc3c4ccccc4c4ccccc4c3cc2c1	inactive	
Oc1ccc(Cl)cc1C1CCCC1	inactive	
CC(=O)CC(N)=O	inactive	
O=C1C=CC(=O)N1c1cccc(N2C(=O)C=CC2=O)c1	71 µM (active)	
CCOc1ccc([N+](=O)[O-])cc1	80.9 µM (active)	
c1ccc2c(c1)-c1ccc3ccc4cccc5cc-2c1c3c45	inactive	
CCNc1nc(NC(C)(C)C)nc(OC)n1	inactive	
CCCCCCCCCCCC(=O)Cl	inactive	
O=C1OC(O)C(C(Cl)Cl)=C1Cl (stereo not given)	inactive	
O=C1OC(=O)c2cc(-c3ccc4c(c3)C(=O)OC4=O)ccc21	inactive	
CCOc1nc(F)cc2nc(S(=O)(=O)Nc3c(Cl)cccc3C(=O)OC)nn12	inactive	
CN(C/C=C/c1ccccc1)Cc1cccc2ccccc12	0.977 µM (active)	

SMILES	Potency	activity change, negative = inhibition
O=C(Nc1ccc([N+](=O)[O-])cc1)Nc1ccc([N+](=O)[O-])cc1 (tested in a mixture with another compound)	inactive	
CC(Cc1ccc(O)c(O)c1)C(C)Cc1ccc(O)c(O)c1 (stereo not given)	inactive	
C=CC(=O)OCCOC1C2CCC1C1CC=CC12 (stereo not given)		-35.4% [at 23.6 µM]
c1ccc(C[P+](c2ccccc2)(c2ccccc2)c2ccccc2)cc1	0.252 µM (active)	
CCOC(=O)[C@H](O)[C@@H](O)C(=O)OCC	inactive	
CCOC(=O)[C@H](C)O	inactive	
Nc1ccc(F)c([N+](=O)[O-])c1	inactive	
Nc1c(Br)cc([N+](=O)[O-])cc1Br	inactive	
CN1CCN(CCCN2c3ccccc3Sc3ccc(Cl)cc32)CC1	0.275 µM (active)	
CC1(C)[C@H]2CC[C@]1(C)C(=O)C2	inactive	
Oc1cccc2c(O)cccc12	39.9 µM (active)	
CCCCCCCCCCCCCCCCCCNC(=O)OC1CCN(C(=O)OC[C@H](COC(=O)N(Cc2cccc[n+]2CC)C(=O)c2ccccc2OC)OC)CC1	27.5 µM (active)	
C=CCc1cc(S(=O)(=O)c2ccc(O)c(CC=C)c2)ccc1O	6.33 µM (active)	
O=C1OC2(c3ccccc31)c1ccc(O)c(Br)c1Oc1c2ccc(O)c1Br	inactive	
O=C(O)CN(CCCN(CC(=O)O)CC(=O)O)CC(=O)O		2.09% [at 23.6 µM]
CSc1ccc(O)cc1C	inactive	
O=C1c2ccccc2C(=O)c2c(Cl)cccc21	inactive	
C=CC(C)(C)O	inactive	
CCn1c2ccccc2c2ccccc21	inactive	
C=C1C(CCl)(CCl)C2(Cl)C(Cl)C(Cl)C1(Cl)C2(Cl)Cl (stereo not given)	44.3 µM (active)	
